Our source for the binding signal values is article PMC12136788.

T1: UNK ZnF1-3 (human, UniProt Q9C0B0 31-174)
T1 sequence: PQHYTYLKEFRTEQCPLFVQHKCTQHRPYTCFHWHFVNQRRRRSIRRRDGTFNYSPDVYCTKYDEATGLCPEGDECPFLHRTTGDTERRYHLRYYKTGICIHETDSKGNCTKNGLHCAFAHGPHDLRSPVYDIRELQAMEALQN

B1: chr9:109937893:109937894:+_ENSMUSG00000032479_ENSMUST00000165876|mus_mus|motif|central (ssRNA)
RNA: GGGAGUUCUACAGUCCGACGAUCUUCACGUGGUUUUUCUUCAGUCUGUACAGUUCCUUUGUCUUUAAUUGGAACUGUUGCGGCUUUUGUUUCCAAGGGCAGUGCAAGAUCGGAGGCUGGAGCCAUGCUGUUGUCCACAAUCAGCAACAGAGGAUUGAGCAUCA
B2: 126495366_126496508_792_3pUTR_ENSMUSG00000040502_ENSMUST00000040307|mouse|control|control (ssRNA)
RNA: GGGAGUUCUACAGUCCGACGAUCAUUAGGCAGGGUUGGUGUGUGCAACGCACUGAGCCGUCACAGCGGCAAGGGCUCAGGAGCUCCCCCUGCUCCGGGCCUUGGAAGCAGAUCCUGCACUGGGGGGUUCGGAGCCCACUGUCCCAACAGAGGAUUGAGCAUCA
B3: chr7:149838571:149838572:-_ENSMUSG00000048583_ENSMUST00000000033|mus_mus|motif|central (ssRNA)
RNA: GGGAGUUCUACAGUCCGACGAUCCAUGUAUCACUUGGCAGUGCCAUCUCCUUAUCUGGCCAAACUUAUUCUACACUGGCGGGUCAUUGGUCCUCAUGGCGGGGGUGGUUGGGGAGCACCGGGCUCACCAUGUGGACAGGUGCUCAACAGAGGAUUGAGCAUCA
B4: chr6:74304526:74304527:-_ENSG00000119899_ENST00000355773|hu_mus|motif|central (ssRNA)
RNA: GGGAGUUCUACAGUCCGACGAUCCAAGUUUAUCAGUGUGUGUGUGUGUGUGUGUGUCCAUUUCAGCUUCAUUUCCGGUGCCCUUACCUUAUAUCAUACUGCCUUUCCUGCAGCCUGAUAUGUGAACCCAGUAUACGGCCUGGCCAACAGAGGAUUGAGCAUCA
B5: chr4:57314706:57314707:+_ENSG00000128050_ENST00000264221|hu_mus|hu_hu_hu_mus_True|88_98 (ssRNA)
RNA: GGGAGUUCUACAGUCCGACGAUCCAGAAUUUCAAAAAUAGCCUGUGUAGCAUGACUCAUGAUGUCCACUUCAGUCUGCCCUAUAACAAGGCCAGCAAAACAGAAUUUUGCAGCAAUGAGUUGCUCCUCAGACCACUGUGGAUCCAACAGAGGAUUGAGCAUCA
B6: chr5:137088537:137088538:-_ENSG00000177733_ENST00000314940|hu_hu|FALSE|FALSE (ssRNA)
RNA: GGGAGUUCUACAGUCCGACGAUCCAGCAAGUUCACUCCCUCCCUCCCCCCAAAAAACACAAAUUAAAACAAGACAUUUUGCUAGUAUAAAAACGACCAAGGUCCAAGUAAUAAUAAAAAAAUAGAGUCCAUCAAUGACUGUAACAACAGAGGAUUGAGCAUCA
B7: chr5:137088537:137088538:-_ENSG00000177733_ENST00000314940|hu_mus|FALSE|FALSE (ssRNA)
RNA: GGGAGUUCUACAGUCCGACGAUCUCCCGCCCGCCCACCCGCCCCCCCAAAAAACACAAAUUAAAACAAGACAUUUUUUUGCUAGUAUAAAAACGACCAAGGUCCAAGUAAUAAUAAAAAAAUAGAGUCCAUCAAUGACUGUAACAACAGAGGAUUGAGCAUCA
B8: chr4:57314706:57314707:+_ENSG00000128050_ENST00000264221|hu_mus|hu_hu_hu_mus_True|48_88 (ssRNA)
RNA: B5 RNA with C42U, G90U
B9: chr9:15470827:15470828:-_ENSG00000164985_ENST00000397519|hu_hu|motif|central (ssRNA)
RNA: GGGAGUUCUACAGUCCGACGAUCGAAUGUCAAGAGAAGGGCCCCAUUCUCAGGGAUAUAACUGCUAUUCCAGUUUAAUAACGGGCUUCAAAACAAAAUGAAUUUUUAUAUUUUCUAGAUGAAUAAUGUACAACCACCAUCUUCCAACAGAGGAUUGAGCAUCA
B10: chr5:137088537:137088538:-_ENSG00000177733_ENST00000314940|hu_hu|motif|central (ssRNA)
RNA: B6 RNA with U82G, A83G
B11: chr5:137088537:137088538:-_ENSG00000177733_ENST00000314940|hu_mus|motif|central (ssRNA)
RNA: B7 RNA with U82G, A83G
B12: chr4:88367131:88367132:-_ENSMUSG00000070923_ENSMUST00000094993|mus_mus|FALSE|FALSE (ssRNA)
RNA: GGGAGUUCUACAGUCCGACGAUCUUGGUAAUUGCUUGCUUCCAAAAGUAAAUUCACACAGGUAUUGUCUGUUCUCAUGAAAUCUACUGUCUGCACAUAGUUGAUGAGAUCCUGUGGUGUCAUCAGUGGAAAGCGAAUAUUCUUCAACAGAGGAUUGAGCAUCA
B13: chr12:16048344:16048345:+_ENSG00000023734_ENST00000419869|hu_hu|hu_hu_hu_mus_True|78_98 (ssRNA)
RNA: GGGAGUUCUACAGUCCGACGAUCAGAUCGUCCAUAAGUUAUAACCAAAAUCUCUCCCUCAGGAAUAUACUCCAUGCUGCUAACAGACAUAUUAAAAUUCAGAGAUUUCACUUCUGUCAUUGUGGCAUGAUCCCAGAGCCGAACCAACAGAGGAUUGAGCAUCA
B14: 201281127_201284068_384_CDS_ENSG00000196141_ENST00000360760|human|control|control (ssRNA)
RNA: GGGAGUUCUACAGUCCGACGAUCCGGCUGCAGGGGCCCUGCCUCAGGCCUCUCCACCUUGUCUUUAGCAUCUUUGUUGCCUUGAUGCUGCUUGGACUUGCUUCUUUUUCUUUUAUUGUUCUUCUUUUUUCCUGUCAUAUUCCACAACAGAGGAUUGAGCAUCA

Numbering of substitutions follows the chain as printed. The full ranking holds about 24,000 sequences; the median of “enrichment r” is about 0.99, and the highest 2% start at about 3.7. Shown is part of a subset that was picked to be rich in the highest values.

The assay deals with T1, UNK ZnF1-3. Put plainly: nsRBNS (natural sequence RNA bind-n-seq); RBNS binding buffer (assumed for nsRBNS): 25 mM Tris pH 7.5, 150 mM KCl, 3 mM MgCl2, 0.01% Triton X-100, 500 ug/ml BSA, 20 U/ml SUPERase-In, 4 C; UNK is unkempt and MSI1 is Musashi-1; names of the RNAs are library labels; protein concentration not given here; high values mean tight binding.
With B1, the binding signal was found to be 0.462 enrichment R.

On to B2, for which the binding signal worked out at 0.848 enrichment R.

Molecule B3 came in with a binding signal of 0.781 enrichment R.

Take B4: the binding signal was 0.616 enrichment R.

For the molecule B5, the binding signal was determined as 0.943 enrichment R.

With B6, the binding signal was found to be 5.73 enrichment R.

B7: the binding signal stood at 9.05 enrichment R.

The molecule B8 yielded a binding signal of 0.922 enrichment R.

In the case of B9, the binding signal turned out to be 1.6 enrichment R.

Molecule B10 showed a binding signal of 6.14 enrichment R.

Take B11: the binding signal is 3.51 enrichment R.

As for B12, the binding signal was determined as 0.859 enrichment R.

The molecule B13 gave a binding signal of 1.06 enrichment R.

For the molecule B14, the binding signal was 0.308 enrichment R.
